Screens from PubChem.
L major viab = Leishmania major promastigote growth inhibition, primary screen | Leishmania major promastigotes, resazurin fluorescence viability | inhibition, % at 10 µM | 200,000 compounds, 9% hits | AID 1063, 2008; in the data active = inhibition above about 50%;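 note: promastigotes grown with compound for 44 hours at 28 °C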
WT yeast gro inh = growth inhibition of WT strain, primary screen, mitochondrial fusion inhibitor project, WT and mutant strains, chemical genetic; mitochondrial fusion phenotypic screen; inhibition, % at 10 µM; 190,000 compounds, 2.1% hits; AID 1362, 2008; in the data active = inhibition above about 58%; tested in S. cerevisiae
Arbovirus inh = antivirals against arbovirus infection, primary screen, cell-based, full library, 10K replicate subset | arbovirus infection cell-based antiviral screen | inhibition, % at 10 µM | 200,000 compounds, 0.37% hits | AID 1251, 2008; in the data active = inhibition above about 30%
CHOP inh = inhibitors of CHOP promoter induction, primary screen, cell-based, unfolded protein response, luciferase reporter | CHO-K1 CHOP-promoter luciferase, tunicamycin-induced, 15-18 h | inhibition, % at 10 µM | 220,000 compounds, 3.8% hits | AID 2732, 2010;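 active = compounds that reduced the stress-induced luciferase reporter signal by more than about 70% of percent inhibition, limit read from the data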
Large screens that a line does not name were inactive. In the library only some 12% were active in any assay of this set; here they are far more common.

C/C(=N\NC(=O)CC1N=C(Cc2ccccc2)NNC1=O)c1ccccc1 (stereo not drawn)	none
O=C(/C=C/c1ccccc1)c1c[nH]c2ccccc12	none (no result: L major viab, WT yeast gro inh, Arbovirus inh)
COc1cc2ncnc(NCc3ccc(Cl)cc3)c2cc1OC	L major viab 62
Cc1ccc2ncnc(Nc3ccccc3)c2c1	L major viab 65
CCCCc1nc2ccccc2c(NC(=O)CNC(C)(C)C)c1CCC	none
N=c1sccn1CC(=O)Nc1cc(S(=O)(=O)N2CCCC2)ccc1Cl	none
COc1ccc(N(C(=O)Cc2cccs2)C(C(=O)NC2CCCCC2)c2cccn2C)cc1OC (stereo not drawn)	none
CC(C)(C)NC(=O)Cn1c(Cl)nc2ccccc21	none
O=C(OCn1ncc(Br)c(Br)c1=O)c1ccc(F)cc1	L major viab 100, WT yeast gro inh 87 (no result: CHOP inh)
CCOC(=O)c1ccc2c(c1)n(CC)c(/C=C/Nc1ccccc1)[n+]2CC	none
O=C(NCCCCc1ccccc1)C1CC(c2cc(C(F)(F)F)cc(C(F)(F)F)c2)=NO1 (stereo not drawn)	none (no result: L major viab, WT yeast gro inh, Arbovirus inh)
Cc1cn(C(=O)c2ccccc2)c(=S)n1-c1ccc(Cl)cc1	L major viab 85
COc1ccccc1NC(=O)c1c(N=Cc2cccc([N+](=O)[O-])c2)cnn1C	none (no result: L major viab, WT yeast gro inh, Arbovirus inh)
Cc1ccc(NCCC#N)cc1C	L major viab 50
COc1ccc2cc(C#N)c(SCC(=O)N3CCCC3)nc2c1	L major viab 55
O=C(N/N=C/c1ccc2c(c1)OCO2)c1ccc2ccccc2n1	L major viab 78
CCOC(=O)c1cnc2ccc(OCC)cc2c1NCCN1CCOCC1	L major viab 55
CC1CCCCN1C(=O)c1cc2nc(-c3ccccc3)cc(-c3ccccc3)n2n1 (stereo not drawn)	CHOP inh 82
CN1CCCN(C(=O)Cc2c(Cl)cccc2Cl)c2nc3ccccc3nc21	none
O=C(NC1CCN(Cc2ccccc2)CC1)C(NS(=O)(=O)c1cccc2nsnc12)c1ccccc1 (stereo not drawn)	L major viab 51
COCCN1CC(O)=C(c2nc3ccccc3c(=O)[nH]2)C1=N	none
Cc1ccc(SCCNC(=O)c2ccccc2)cc1	none
COc1cccc(-c2nc(N3CCN(c4ccccc4)CC3)c3ccccc3n2)c1O	none
Cc1noc(C(=O)Nc2sc3c(c2C#N)CCC3)c1Cl	Arbovirus inh 31.6
CC(C)C(=O)Nc1nnc(SCC(=O)NCc2ccco2)s1	none
O=[N+]([O-])c1cc(S(=O)(=O)N2CCCCC2)ccc1NCCCN1CCOCC1	L major viab 75.4
COc1ccc(N(CCC#N)C(=O)/C(C#N)=C/c2cccs2)cc1	none
Cc1nn(-c2ccccc2)c(Cl)c1/C=C/C(=O)c1ccccc1	L major viab 69
C=C(C)CNC(=S)NN=C1c2ccccc2-c2ccccc21	WT yeast gro inh 69.9
OCCCNCc1cccc2ccccc12	none
COCCn1c(=O)[nH]c(=O)c2cc(C(=O)c3cc(Cl)ccc3O)cnc21	WT yeast gro inh 63
CCCCn1c(SCC(=O)N(C)C2CCS(=O)(=O)C2)nc2cc(S(N)(=O)=O)ccc21 (stereo not drawn)	none (no result: L major viab, WT yeast gro inh, Arbovirus inh)
COc1ccc(-c2cc(C(F)(F)F)n3nc(C(=O)NCCN4CCOCC4)cc3n2)cc1	none
OC(COCc1ccc2c(c1)OCO2)CN1CCC(Cc2ccccc2)CC1 (stereo not drawn)	L major viab 87
CCc1c(C)nc2cc(-c3ccc(OC)cc3)[nH]n2c1=O	L major viab 58.4 (no result: CHOP inh)
COc1ccc(/C=C/C(=O)CC(O)(c2ccccc2)C(F)(F)F)cc1 (stereo not drawn)	L major viab 98
C=CCn1c(O)c(N=NC(=S)Nc2cccc(OC)c2)c2ccccc21	L major viab 97.7
OC(CNC1CCCC1)COc1c(F)cc(Br)cc1F (stereo not drawn)	L major viab 93
OC(CN1C2=NCCCN2c2ccccc21)c1ccc(Cl)cc1 (stereo not drawn)	none
CCOc1ccc(C(=O)N/N=C(\c2ccccc2)c2ccccn2)cc1	L major viab 99, WT yeast gro inh 69
CC(C)NS(=O)(=O)c1ccc(OCC(=O)NCC2CCCO2)c(Cl)c1 (stereo not drawn)	none
CC(C)(C)[C@H]1C=C(C(=O)N2CCN(Cc3ccc4c(c3)OCO4)CC2)O[C@@H](OCc2ccc(CO)cc2)C1	WT yeast gro inh 97
CCCCCNCC(=O)Nc1cccc(C(=O)Nc2cccc(C(F)(F)F)c2)c1	WT yeast gro inh 78
O=C(Nc1nnc(-c2cccs2)o1)c1cccc(F)c1	L major viab 94 (no result: CHOP inh)
O=C(CN1CCOCC1)N1N=C(c2cccs2)CC1c1cccs1 (stereo not drawn)	none
CCN1CCN(CC(O)COc2ccc(C)c(C)c2)CC1 (stereo not drawn)	L major viab 84
CCCCOC(=O)CSc1nnc(-c2ccc(Cl)cc2Cl)o1	WT yeast gro inh 60, CHOP inh 71
N#Cc1c(NC(=O)CSc2nc3ccccc3s2)sc2c1CCCC2	none
O=C(CSc1nc(-c2ccccc2)c(-c2ccccc2)o1)N1CCOCC1	none
Cc1ccc(-c2cc(C(F)F)nc(N3CCOCC3)n2)cc1	none
O=C(COC(=O)CNC(=O)c1ccccc1)Nc1ccc(S(=O)(=O)N2CCOCC2)cc1	none
O=C(C1=C[C@H](c2ccc(C(F)(F)F)cc2)C[C@H](OCCCCO)O1)N1CCN(Cc2ccc3c(c2)OCO3)CC1	L major viab 95
Cc1ccc([N+](=O)[O-])c(OCCN2CCCCCC2)c1	L major viab 97
COc1ccc(-c2csc(Nc3ncccc3C)n2)cc1OC	Arbovirus inh 41
CN(c1ccc(C(=O)Nc2ccc(Cl)cn2)cc1)S(=O)(=O)c1ccccc1	none
COC(CN(C(=O)CCl)C(C(=O)NC1CCCC(C)C1C)c1ccc(C)cc1)OC (stereo not drawn)	L major viab 100
CCOC(=O)N/N=C(/C)c1ccc([N+](=O)[O-])o1	L major viab 96
O=C(c1ccc2c(c1)C(=O)N(CCCO)C2=O)c1ccc2c(c1)C(=O)N(CCCO)C2=O	none
COc1ccc(Nc2nnc(-c3ccc(C)cc3)c3ccccc23)cc1C(=O)N1CCCCC1	L major viab 66
CC(SCc1ccccc1)C(=O)N/N=C/c1cc2c(cc1Br)OCO2 (stereo not drawn)	none
Cc1ccc(NC(=O)Cn2c(=O)oc3cc(S(=O)(=O)N4CCC(C)CC4)ccc32)cc1C	CHOP inh 74
c1ccc(-c2nc3ccccn3c2NC2CCCC2)nc1	L major viab 100, WT yeast gro inh 68
C/C(=N\Nc1nc2c(s1)CCCC2)c1ccccc1	L major viab 51.7
Fc1ccc(NCc2cccnc2)cc1	L major viab 82
Cc1cc(OCCCn2ccnc2)ccc1C(C)C	L major viab 99.3
O=P(COCCOCCOCCOCP(=O)(c1ccccc1)c1ccccc1)(c1ccccc1)c1ccccc1	none
COc1ccc(C)c2sc(N(CCCN(C)C)C(=O)c3ccc(S(=O)(=O)N(C)C)cc3)nc12	L major viab 73.5
CC(C)c1ccc(NC(=O)C(c2ccccc2)N2CC(=O)Nc3ccccc32)cc1 (stereo not drawn)	none
CCN=C1SC(CC(=O)Nc2sc3c(c2C#N)CCCC3)C(=O)N1CC (stereo not drawn)	CHOP inh 92
C=C(C)c1cccc(C(C)(C)NC(=O)NCc2ccc(OC)c(OC)c2)c1	none
Cc1cc(C)c2nc(-c3ccccn3)cc(C(=O)NCCc3ccc(S(N)(=O)=O)cc3)c2c1	CHOP inh 89
Fc1cccc(-c2cc3nc4c(c(N5CCOCC5)n3n2)CCCC4)c1	none
CC(C)(C)c1ccc(S(=O)(=O)N2CCC(c3nc4ccc(Cl)cc4[nH]3)CC2)cc1	WT yeast gro inh 69
CCN1CCN(CC(O)COc2ccc(Cl)cc2)CC1 (stereo not drawn)	L major viab 89
COc1ccccc1NC(=S)N(c1ccccc1)C(C)C	none
O=C(CN=C1NS(=O)(=O)c2ccccc21)OCC(=O)c1ccccc1	none (no result: L major viab, WT yeast gro inh, Arbovirus inh)
Cc1[nH]c2ccccc2c1C(c1ccncc1)N1CCN(c2ccccn2)CC1 (stereo not drawn)	none
NC(=O)CC(NC(=O)c1ccc(Br)cc1)c1ccc(NCCc2ccc(F)cc2)c([N+](=O)[O-])c1 (stereo not drawn)	none (no result: L major viab, WT yeast gro inh, Arbovirus inh)
